A short description of test [1]: optical density shifts of acrAB sulA E. coli – strain DRC41, OD650, 48 h, E. coli filamentation inducer project, primary screen (AID 1152).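 Note: E. coli MC1000 strain DRC41 lacking acrAB efflux pump and sulA.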 Particulars: higher = more signal, called active from +8 up or from −8 down.
Test [2] is described as follows: probe aLefty1 binding on compound microarray – biochemical, small-molecule microarray, 635/667 nm fluorescence, primary screen (AID 1153).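 Note: score merges spot fluorescence with signal-to-noise ratio from the scanned slide images.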 To be noted: higher = more signal.
Test [3] in a line: plasmodial surface anion channel blockers, osmotic lysis – cell-based, P. falciparum Indochina, OD700, 1 h, primary screen (AID 1154). Particulars: P. falciparum Indochina infected RBC osmotic lysis, higher = more signal, called active from +8 up or from −8 down.
Test [4] is described as follows: plasmodial surface anion channel blockers, osmotic lysis – cell-based, P. falciparum Indochina, OD700, 2 h, primary screen (AID 1155).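 Note: lysis reports solute entry through the parasite surface anion channel PSAC.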 To be noted: P. falciparum Indochina infected erythrocytes, higher = more signal, called active from +8 up or from −8 down.
Test [5] in a line: changes in parasitized red cell lysis, either direction – P. falciparum Indochina, OD700, 3 h, PSAC antagonist project, primary screen (AID 1156). To be noted: P. falciparum-infected erythrocytes, osmotic lysis, higher = more signal, called active from +8 up or from −8 down.
Test [6] can be described thus: plasmodial surface anion channel blockers, osmotic lysis – cell-based, P. falciparum Indochina, OD700, 18 h, primary screen (AID 1157). To be noted: P. falciparum Indochina infected erythrocytes, osmotic lysis OD700, 18 h; higher = more signal, called active from +8 up or from −8 down.
Test [7] can be described thus: S6 kinase pathway phospho-S6 level changes – cell-based, A549, cytoblot, luminescence, serum-stimulated, primary screen (AID 1158).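 Note: serum-stimulated A549 lung adenocarcinoma cells; signal is phosphorylated S6 detected by cytoblot immunostaining with HRP secondary.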 Particulars: 5 h, higher = more signal.
For test [8], the target named is NADPH oxidase 2 (Homo sapiens) (UniProt P04839). As to the kind of experiment: compounds shifting NOX2 Amplex Red fluorescence – cell-based, HEK293-NOX2, PMA-stimulated, NOX inhibitor project, primary screen (AID 1159). Note: test concentration not given here. To be noted: 45 min, higher = more signal, called active from +8 up or from −8 down.
Chain of NADPH oxidase 2 (Homo sapiens) (P04839 whole entry, looked up): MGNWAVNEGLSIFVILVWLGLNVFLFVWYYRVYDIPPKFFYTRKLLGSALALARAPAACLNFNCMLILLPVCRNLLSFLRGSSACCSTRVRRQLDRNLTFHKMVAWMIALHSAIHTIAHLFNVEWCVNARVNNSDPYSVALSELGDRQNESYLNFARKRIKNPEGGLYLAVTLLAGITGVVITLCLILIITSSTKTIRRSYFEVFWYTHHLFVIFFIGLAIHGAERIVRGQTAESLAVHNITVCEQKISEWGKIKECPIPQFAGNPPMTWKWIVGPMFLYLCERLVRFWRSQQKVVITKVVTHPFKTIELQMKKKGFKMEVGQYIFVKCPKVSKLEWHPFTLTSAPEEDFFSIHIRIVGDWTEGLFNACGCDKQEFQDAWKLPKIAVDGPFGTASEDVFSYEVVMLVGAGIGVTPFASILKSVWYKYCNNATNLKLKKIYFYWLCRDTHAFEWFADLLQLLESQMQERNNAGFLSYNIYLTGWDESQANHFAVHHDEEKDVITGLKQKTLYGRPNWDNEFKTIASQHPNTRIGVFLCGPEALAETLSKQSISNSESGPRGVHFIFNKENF
The target in test [9] is NADPH oxidase 4 (Homo sapiens) (UniProt Q9NPH5). Description: compounds shifting NOX4 Amplex Red fluorescence – cell-based, HEK293-NOX4, tetracycline-induced, NOX inhibitor project, primary screen (AID 1160). Particulars: HEK293-NOX4, Amplex Red H2O2 fluorescence, 45 min; higher = more signal, called active from +8 up or from −8 down.
Chain of NADPH oxidase 4 (Homo sapiens) (Q9NPH5 whole entry, looked up): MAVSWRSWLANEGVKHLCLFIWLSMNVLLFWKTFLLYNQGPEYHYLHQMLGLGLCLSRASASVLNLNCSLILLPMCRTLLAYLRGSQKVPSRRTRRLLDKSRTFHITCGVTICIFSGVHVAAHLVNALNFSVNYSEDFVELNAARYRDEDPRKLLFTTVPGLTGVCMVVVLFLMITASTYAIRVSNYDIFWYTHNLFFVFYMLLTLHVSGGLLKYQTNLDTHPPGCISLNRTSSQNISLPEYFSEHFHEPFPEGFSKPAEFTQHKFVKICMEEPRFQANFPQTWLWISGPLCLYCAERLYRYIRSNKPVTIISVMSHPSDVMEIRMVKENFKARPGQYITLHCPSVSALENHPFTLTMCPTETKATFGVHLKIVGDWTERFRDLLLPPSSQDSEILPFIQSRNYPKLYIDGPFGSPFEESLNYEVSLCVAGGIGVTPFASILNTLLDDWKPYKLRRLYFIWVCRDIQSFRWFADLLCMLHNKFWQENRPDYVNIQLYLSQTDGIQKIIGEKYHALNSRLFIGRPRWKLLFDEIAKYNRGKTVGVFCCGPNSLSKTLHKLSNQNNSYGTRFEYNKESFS
For test [10], the target named is NADPH oxidase 5 (Homo sapiens) (UniProt Q96PH1). Description: compounds shifting NOX5 Amplex Red fluorescence – cell-based, HEK293-NOX5, NOX inhibitor project, primary screen (AID 1161). Particulars: HEK293-NOX5, ionomycin, 45 min, higher = more signal.
Chain of NADPH oxidase 5 (Homo sapiens) (Q96PH1 whole entry, looked up): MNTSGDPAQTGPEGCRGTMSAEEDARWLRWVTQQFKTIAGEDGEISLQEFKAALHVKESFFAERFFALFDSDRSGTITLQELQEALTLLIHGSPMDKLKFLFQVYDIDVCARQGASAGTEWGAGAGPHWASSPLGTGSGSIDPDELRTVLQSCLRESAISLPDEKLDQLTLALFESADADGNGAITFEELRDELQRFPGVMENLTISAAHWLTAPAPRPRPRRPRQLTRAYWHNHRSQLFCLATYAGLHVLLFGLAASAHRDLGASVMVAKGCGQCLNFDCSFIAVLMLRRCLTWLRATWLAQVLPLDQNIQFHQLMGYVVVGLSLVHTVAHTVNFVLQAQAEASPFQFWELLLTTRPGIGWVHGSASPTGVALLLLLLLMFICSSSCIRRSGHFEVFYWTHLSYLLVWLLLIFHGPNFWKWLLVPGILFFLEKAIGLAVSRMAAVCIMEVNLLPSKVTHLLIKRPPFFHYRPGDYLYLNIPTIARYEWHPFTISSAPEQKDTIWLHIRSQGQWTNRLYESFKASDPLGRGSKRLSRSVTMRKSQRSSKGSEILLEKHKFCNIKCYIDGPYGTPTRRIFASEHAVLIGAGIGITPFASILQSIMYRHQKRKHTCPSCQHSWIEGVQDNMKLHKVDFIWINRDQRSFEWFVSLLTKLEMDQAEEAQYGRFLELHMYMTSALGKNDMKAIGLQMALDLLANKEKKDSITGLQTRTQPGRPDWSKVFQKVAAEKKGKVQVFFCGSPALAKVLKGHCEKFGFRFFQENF
The nature of test [11]: compound effects on lung adenocarcinoma cell viability – A549, calcein-AM fluorescence, 48 h, basal, profiling panel (AID 1162). Note: test concentration not given here. Particulars: higher = more signal.
Test [12] can be described thus: compound effects on differentiated 3T3-L1 adipocyte viability – cell-based, 3T3-L1 adipocytes, calcein-AM fluorescence, 48 h, basal, profiling panel (AID 1163). Note: test concentration not given here. Particulars: 3T3-L1 adipocytes viability, higher = more signal.
Test [13] is described as follows: compound effects on hepatocellular carcinoma cell viability – HepG2, calcein-AM fluorescence, 48 h, basal, profiling panel (AID 1164). Note: test concentration not given here. Particulars: higher = more signal.
The nature of test [14]: compound effects on multiple myeloma cell viability – MM1S, calcein-AM fluorescence, 48 h, basal, profiling panel (AID 1165).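 Note: viability of MM1S multiple myeloma cells under basal unstimulated conditions; test concentration not given here.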 To be noted: higher = more signal.
A short description of test [15]: calcein-AM signal in unstimulated myeloma cells – cell-based, calcein-AM fluorescence, 48 h, PK04 Diversity Set, profiling panel (AID 1166).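 Note: cells grown under basal conditions without added stimulus; test concentration not given here.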 To be noted: RPMI8226 myeloma viability, higher = more signal.
Test [16] can be described thus: JC-1 mitochondrial signal, unstimulated HepG2 cells – cell-based, JC-1 fluorescence, 24 h, 100 nL compound, profiling panel (AID 1167). Note: test concentration not given here. Particulars: HepG2 mitochondrial potential, higher = more signal.
The nature of test [17]: JC-1 mitochondrial signal, unstimulated adipocytes – cell-based, JC-1 fluorescence, 3T3-L1 adipocytes, 24 h, 100 nL compound, profiling panel (AID 1168). Note: test concentration not given here. Particulars: JC-1 mitochondrial fluorescence, higher = more signal, called active from +8 up or from −8 down.
Test [18] in a line: JC-1 mitochondrial signal, unstimulated myeloma cells – cell-based, JC-1 fluorescence, RPMI8226, 24 h, 100 nL compound, profiling panel (AID 1169). Note: test concentration not given here. Particulars: JC-1 mitochondrial potential fluorescence, higher = more signal.
Test [19] in a line: JC-1 mitochondrial signal, unstimulated MM1S myeloma – cell-based, JC-1 fluorescence, 24 h, 100 nL compound, profiling panel (AID 1170). Note: test concentration not given here. Particulars: MM1S mitochondrial potential, higher = more signal.
Test [20] can be described thus: resazurin metabolic signal in A549 cells – cell-based, resazurin fluorescence, 24 h, PK04 Diversity Set, profiling panel (AID 1171). Note: test concentration not given here. Particulars: A549 viability, higher = more signal, called active from +8 up or from −8 down.

In PubChem BioAssay one finds z-score and composite z-score data, which are given here for nine compounds.

Active and inactive are the calls of the source.

As to `CC(C)CNC(=O)[C@@]1(c2ccc([N+](=O)[O-])cc2)CC(=O)N(C2CCCCC2)[C@@H]1c1ccc(CO)cc1I`, the z-score in test [1] is -0.826 (inactive); in test [3], 10.8 (active); in [4], 2.15 (inactive); in test [5], 3.67 (inactive); in test [6], 0.794 (inactive); in test [7], -0.183. Besides, the z-score in test [8] was 0.685 (inactive); in test [9], 0.486 (inactive); in test [10] it was 1.74; in test [11], 0.304; in [12] it was 0.13; in test [13] it was -0.108. Moreover, the z-score in [14] was -2; in test [15] it was -0.317; in [16], 1.15; in test [17] it was -0.472 (inactive); in test [18] it was -0.296; in test [19] it was 0.0603. In addition, the z-score in [20] is 1.02 (inactive). The compound further gave a composite z-score in test [2] of 0.213.
On to `CCOC(=O)C[C@H]1[C@H](OC(=O)Cc2ccc3c(c2)OCO3)[C@@H](NC(=O)Cc2ccc(OC)cc2)c2cc(OCCCO)ccc2N1C(=O)c1ccccc1`, for which the z-score was 1.53 (inactive) in test [1]; 1.8 (inactive) in [3]; 0.263 (inactive) in test [4]; -0.729 (inactive) in [5]; -0.33 (inactive) in test [6]; -0.295 in [7]. The z-score in test [8] is -1.25 (inactive); in [9], 0.689 (inactive); in [10], 0.267; in [11], 0.208; in [12], -0.0437; in test [13], 0.547. The z-score was 1.08 in test [14]; 0.192 in [15]; 0.873 in [16]; -1.1 (inactive) in [17]; 0.192 in test [18]; -0.606 in test [19]. For the same compound, the z-score in test [20] was -0.0709 (inactive). In addition, the composite z-score in [2] was 0.0903.
As for `O=C(CS)NCCCCCCNC(=O)[C@@H]1C[C@@H]2C(=O)N3CCC[C@H]3C(=O)N2[C@@H]1c1cccc(OCCO)c1`, the z-score is 1.89 (inactive) in test [1]; 2.94 (inactive) in [3]; -0.677 (inactive) in [4]; 1.94 (inactive) in [5]; -1.78 (inactive) in test [6]; 2.09 in [7]. Besides, the z-score in test [8] is 1.17 (inactive); in test [9], 0.87 (inactive); in test [10] it was 0.222; in test [11], 2.14; in [12], 0.426; in test [13], 1.02. Further, the z-score in test [14] is 0.0848; in [15], 0.449; in test [16] it was -0.151; in test [17] it was 0.193 (inactive); in test [18] it was 0.0158; in [19] it was 0.111. The z-score in test [20] was -0.659 (inactive). In test [2], this compound came in with a composite z-score of 0.113.
With `CC(C)CN1C(=O)[C@@]2(Cc3ccccc31)c1ccccc1C(=O)N(Cc1ccccc1C(F)(F)F)[C@H]2c1ccc(CO)cc1`, the z-score is 1.14 (inactive) in test [1]; 0.21 (inactive) in test [3]; -0.419 (inactive) in [4]; -0.495 (inactive) in test [5]; -0.48 (inactive) in [6]; 2.04 in test [7]. For the same compound, the z-score in test [8] is 0.0489 (inactive); in [9], 0.771 (inactive); in [10] it was 1.34; in [11], 1.23; in test [12], 1.06; in [13], 0.493. Also, the z-score is 0.939 in test [14]; 1.2 in [15]; 0.786 in [16]; -1.55 (inactive) in test [17]; 0.01 in test [18]; -0.534 in test [19]. In [20], the z-score is -0.236 (inactive). Moreover, the composite z-score in test [2] is -0.345.
With `O=C1NCC(=O)N2[C@@H]1C[C@@H](C(=O)O)[C@H]2c1ccc(O)cc1`, the z-score is 0.533 (inactive) in test [1]; 2.73 (inactive) in test [3]; 0.328 (inactive) in [4]; -3.02 (inactive) in test [5]; -0.0173 (inactive) in test [6]; -0.174 in test [7]. Further, the z-score in test [8] was -1.92 (inactive); in [9], -0.822 (inactive); in test [10], -1.29; in [11], 0.391; in test [12], -0.0074; in test [13], -0.084. The z-score in test [14] was -2.79; in test [15], -0.0676; in test [16], 0.429; in [17] it was -0.799 (inactive); in test [18], 0.233; in test [19] it was -0.775. In test [20], the z-score is 0.249 (inactive). The composite z-score in test [2] came out at 0.138.
`CN(C)CCCCNC(=O)[C@H]1C[C@H]2C(=O)N3CCC[C@H]3C(=O)N2[C@H]1c1ccc(O)cc1`: the z-score was 1.67 (inactive) in test [1]; 0.148 (inactive) in [3]; -1.79 (inactive) in test [4]; 1.55 (inactive) in [5]; -2.18 (inactive) in test [6]; 0.752 in test [7]. Also, the z-score was -0.714 (inactive) in test [8]; -0.561 (inactive) in [9]; -3.16 in test [10]; -0.448 in test [11]; 0.862 in test [12]; -0.55 in test [13]. In addition, the z-score in [14] is 0.26; in test [15] it was 0.293; in [16], -0.835; in test [17], -0.104 (inactive); in test [18] it was 0.613; in [19], -0.927. The z-score in test [20] is 0.228 (inactive). Besides, the composite z-score in test [2] is -0.926.
For `CN(C)CCCNC(=O)[C@@]1(c2ccc([N+](=O)[O-])cc2)CC(=O)N(CC23CC4CC(CC(C4)C2)C3)[C@@H]1c1ccc(CO)cc1`, the z-score in [1] is -3.6 (inactive); in test [3], 0.924 (inactive); in test [4] it was -0.365 (inactive); in test [5], -0.788 (inactive); in test [6] it was -0.798 (inactive); in test [7] it was -2.28. The z-score in test [8] was -8.3 (active); in test [9] it was -2.09 (inactive); in test [10] it was 0.357; in test [11], -3.74; in test [12] it was 0.0309; in [13], -5.05. Besides, the z-score in test [14] is -3.8; in test [15], -4.03; in [16] it was -1.58; in [17] it was 0.303 (inactive); in test [18], -1.04; in [19] it was -2.33. Further, the z-score in [20] is -4.78 (inactive). This compound showed a composite z-score in test [2] of 0.885.
Consider `C[C@H]1ON(c2ccc(C(=O)OC(C)(C)C)cc2)[C@@H](c2ccc(O)cc2)[C@@H]1C(=O)N1C(=O)OC[C@@H]1c1ccccc1`, for which the z-score is -0.569 (inactive) in test [1]; 3.71 (inactive) in test [3]; 0.622 (inactive) in [4]; 0.166 (inactive) in [5]; 0.428 (inactive) in test [6]; 0.433 in test [7]. The z-score is -0.414 (inactive) in test [8]; -0.254 (inactive) in test [9]; 0.718 in test [10]; -0.674 in [11]; 0.97 in test [12]; -2.97 in [13]. The z-score in test [14] is -2.72; in test [15] it was -3.02; in test [16] it was -2.36; in [17], -0.575 (inactive); in test [18], -0.575; in [19] it was -2.36. Besides, the z-score in test [20] was -0.0657 (inactive). Also, in test [2], the composite z-score is -0.0023.
`CN(C)CCCNC(=O)[C@@H]1c2ccccc2C(=O)N(CC23CC4CC(CC(C4)C2)C3)[C@H]1c1ccc(CO)cc1`: the z-score in test [1] is 0.0377 (inactive); in test [3] it was 1.1 (inactive); in test [4], 0.964 (inactive); in test [5], 0.648 (inactive); in test [6], 1.09 (inactive); in test [7], -0.245. Moreover, the z-score is -2.04 (inactive) in test [8]; -0.633 (inactive) in [9]; -0.657 in test [10]; -0.104 in test [11]; 0.195 in [12]; -0.99 in test [13]. The z-score in [14] was -3.75; in [15] it was -1.91; in test [16], 1.44; in test [17], -0.211 (inactive); in test [18], -0.296; in test [19], -1.73. The z-score in test [20] is 1.21 (inactive). Also, the composite z-score in test [2] is -0.262.
